Measurements from PubChem BioAssay (NCATS).
Records with an inconclusive call do not appear. Where a call stands in place of a potency, no number is given. Values without a mark were called inactive. Activity calls are given as the source filed them. Calls come from the whole dose curve; as a rule, active = well fitted inhibition curve with a large enough effect; inconclusive = small, poorly fitted or top-dose-only effect; inactive = no such curve, though single readings can be large or run the other way.

target: Rap guanine nucleotide exchange factor 3 (Homo sapiens) (UniProt O95398); assay: Counterscreen qHTS for antagonist of cAMP-regulated guanine nucleotide exchange factor 3 (EPAC1) (AID 1645888); conditions: Rap1B-BODIPY-GDP nucleotide exchange, fluorescence; series mostly up to 154 µM
Sequence (O95398 whole entry, looked up): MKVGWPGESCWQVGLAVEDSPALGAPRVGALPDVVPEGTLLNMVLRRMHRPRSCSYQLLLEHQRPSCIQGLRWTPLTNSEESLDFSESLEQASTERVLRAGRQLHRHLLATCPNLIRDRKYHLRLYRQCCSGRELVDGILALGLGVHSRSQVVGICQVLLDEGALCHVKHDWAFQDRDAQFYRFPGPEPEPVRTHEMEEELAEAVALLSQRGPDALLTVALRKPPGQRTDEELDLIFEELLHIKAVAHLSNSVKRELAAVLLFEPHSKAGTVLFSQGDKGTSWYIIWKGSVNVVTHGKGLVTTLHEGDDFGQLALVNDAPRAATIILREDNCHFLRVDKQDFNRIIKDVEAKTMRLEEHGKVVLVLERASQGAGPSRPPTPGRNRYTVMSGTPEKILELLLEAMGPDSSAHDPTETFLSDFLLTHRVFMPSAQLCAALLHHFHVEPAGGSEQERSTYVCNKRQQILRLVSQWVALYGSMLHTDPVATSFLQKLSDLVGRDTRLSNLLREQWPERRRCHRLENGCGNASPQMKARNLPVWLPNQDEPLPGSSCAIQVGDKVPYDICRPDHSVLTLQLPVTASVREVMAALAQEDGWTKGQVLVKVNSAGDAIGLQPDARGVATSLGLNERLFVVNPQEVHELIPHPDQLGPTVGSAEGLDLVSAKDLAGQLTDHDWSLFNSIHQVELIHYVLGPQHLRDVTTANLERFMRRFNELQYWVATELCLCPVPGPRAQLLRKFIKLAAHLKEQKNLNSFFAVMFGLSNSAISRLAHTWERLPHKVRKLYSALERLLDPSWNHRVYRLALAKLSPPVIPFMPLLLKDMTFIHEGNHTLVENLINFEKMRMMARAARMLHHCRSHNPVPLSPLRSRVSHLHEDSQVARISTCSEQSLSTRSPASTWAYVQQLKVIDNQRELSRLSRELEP
Excerpt: Assay Provider (PI): Xiaodong Cheng Ph.D. The University of Texas Medical Branch, […], TX MLPCN Grant: NS066510 In multi-cellular eukaryotic organisms, the effects of cAMP are transduced by two ubiquitously-expressed intracellular cAMP receptors, the classic protein kinase A/cAMP-dependent protein kinase (PKA/cAPK) and the more recently discovered exchange protein directly activated by cAMP/cAMP-regulated guanine nucleotide exchange factor (EPAC/cAMP-GEF). Both PKA and EPAC are ubiquitously expressed in all tissues, and an increase in intracellular cAMP levels will lead to the activation of both PKA and EPAC. Therefore, careful dissections of the individual role and relative contribution of EPAC and PKA within the overall cAMP signaling in various model systems are critical for further elucidating the mechanism of cAMP signaling. To date no EPAC-specific antagonists and agonist, as well as isoform-specific agonists have been reported, and developing EPAC-specific pharmacological probes to determine the physiological functions that EPAC play in the overall cAMP-mediated signaling remains a major challenge within the research field. Furthermore, identified regulators of EPAC may lead to new mechanism-based therapeutic strategies specifically targeting the EPAC / cAMP-signaling components as EPAC has been implicated to play important roles in major human pathological conditions such as diabetes, heart disease, and cancer. This qHTS will be used to screen the Molecular Libraries Small Molecule Repository (MLSMR) as a concentration-titration series using the NCGC unique quantitative screening (qHTS) platform to find activators for EPAC1. In addition, this assay will also be used as a counterscreen for the EPAC2 qHTS. This fluorescent based assay is developed and validated for EPAC1 that measures exchange using EPAC effector Rap1 complex with BODIPY-GDP, a GDP analog with a tethered fluorophores. Activators are identified by monitoring the change in fluorescence signal as the exchanged free BODIPY-GDP has a reduced fluorescence compared to Rap1-bound BODIPY-GDP. Increase in signal (activation) is the desired outcome for the EPAC1 agonist while no activity in this assay is desired for the EPAC2 agonist counterscreen. Reference: [1] de Rooij, J., Zwartkruis, F. J., Verheijen, M. H., Cool, R. H., Nijman, S. M., Wittinghofer, A., and Bos, J.L. (1998) Nature 396, 474-477. Kawasaki, H., Springett, G. M., Mochizuki, N., Toki, S., Nakaya, M., Matsuda, M., Housman, D. E., and Graybiel, A. M. (1998) Science 282, 2275-2279.
EPAC1 Counterscreen PROTOCOL TABLE SEQUENCE No. (e.g., 1, 2, 3, etc.); […] (e.g., Cells, Incubation, Reagent, etc.); VALUE and DESCRIPTION. 1. Reagent. 3 uL. [1x] 250 nM Rap1B-BODIPY-GDP, and 50 uM GDP. 2a. Compound. 23 nL. Control 6,572 uM cAMP (working concentration). 2b, 2c. Compound. 23 nL. Control activator and inhibitor; 234 - 30,000 uM cAMP and 16.4 - 10,000 uM. 2d. Compound. 46 nL. MLSMR follow-up library; 0.64 - 10,000 uM. 3. Time. 15 sec, 1000rpm. Centrifuge. 4. Time. 5 min. Incubation at room temperature. 5. Detector. Fluorescence. (Read 1), Ex/Em = 480 nm / 540 nm. 6. Time. 30 min. Incubation at room temperature. 7. Detector. Fluorescence. (Read 2), Ex/Em = 480 nm/ 540 nm. 8. Reagent. 1uL. Dispense either [4x] 10 uM cAMP or buffer. 9. Time. 15 sec, 1000 rpm. Centrifuge. 10. Time. 5 min. Incubation at room temperature. 11. Detector. Fluorescence. (Read 3), Ex/Em = 480 nm / 540 nm. 12. Time. 30 min. Incubation at room temperature. 13. Detector. Fluorescence. (Read 4), Ex/Em = 480 nm / 540 nm. NOTES (numbers refer to Sequence numbers above; values are from representative experiments) 1. Medium-binding black solid-bottom Greiner plates (789176-F). Dispense 3 uL of [1x] 250 nM Rap1B-BODIPY-GDP, and 50 uM GDP into columns 1 to 48. 2a. Control compound cAMP (6,572 uM, column 3, rows 1 to 32) single pin-transferred for a [final] of 50 uM. 2b. […]

| Compound | Potency | activity change, negative = inhibition |
| --- | --- | --- |
| Cc1ccc(-n2nc3c(=O)n(CCCC(=O)NCc4ccc(F)cc4)nc(C)c3c2C)cc1 | inactive |  |
| O=C(O)CC/C(=C\c1ccc(N2CCCC2)c([N+](=O)[O-])c1)c1nc2ccccc2s1 | inactive |  |
| Cc1cc(Br)cn2c(Cc3ccsc3)c(-c3ccco3)nc12 |  | 4.94% [at 30.8 µM] |
| CCN(CC)c1nc2ccccc2nc1C(C#N)C(=O)NCCc1ccccc1 (stereo not given) | inactive |  |
| COc1ccc(OC)c(N2C(=O)[C@@H]3C(c4ccccc4Cl)=NO[C@@H]3C2=O)c1 | inactive |  |
| O=C(O)COc1ccc(/C=N/NC(=O)c2ccc(-c3csc(Nc4ccc(Cl)cc4)n3)cc2)cc1 | inactive |  |
| Cc1cc(C)c(C(=O)c2ccccc2)c(C)c1 | inactive |  |
| C[C@@H]1COC(=O)[C@H](NC(=O)OCC2c3ccccc3-c3ccccc32)C/C=C\C[C@@H](CC(=O)N[C@H](CO)Cc2ccccc2)C(=O)N1 |  | -6.46% [at 30.8 µM] |
| CCOC(=O)c1c(C)oc2c1c(C=NCCO)c(O)c1ccccc12 |  | 33.4% [at 30.8 µM] |
| O=C(Cc1ccccc1Cl)Nc1ccc(S(=O)(=O)N2CCOCC2)cc1 | inactive |  |
| Cc1cc(C(=O)Cn2ncc(Cl)c(Cl)c2=O)c(C)n1CC(F)(F)F |  | -8.86% [at 30.8 µM] |
| N#C/C(=C/c1ccc(O)c(O)c1)C(=O)NCc1ccc(Cl)cc1 |  | -1.17% [at 30.8 µM] |
| O=C(O)CSCC(=O)N(Cc1ccccc1)c1nc(-c2ccccc2)c(-c2ccccc2)s1 | inactive |  |
| CCCCCCc1cc2cc(-c3nnc(-c4ccc(C)cc4)o3)c(=O)oc2cc1O | inactive |  |
| CCN(CC)S(=O)(=O)c1ccc2[nH]c(=O)cc(C(=O)Nc3ccc(C)c(S(=O)(=O)N(CC)CC)c3)c2c1 | inactive |  |
| CCOC(=O)c1ccc(-n2c(N)c(C(=O)OC)c3nc4ccccc4nc32)cc1 | inactive |  |
| Cc1ccc(S(=O)(=O)N2[C@@H](c3ccc(C(C)(C)C)cc3)C(C(=O)O)=CC[C@H]2c2cccs2)cc1 | inactive |  |
| O=C(Nc1c(-c2ccc3c(c2)OCO3)[nH][nH]c1=O)c1ccccc1 | inactive |  |
| Cc1nc2c(OCc3ccc(C(F)(F)F)cc3)cccn2c1N(C)Cc1cccs1 | inactive |  |
| CCOC(=O)C1=C(C)NC(C)=C(C(=O)OCC)C1C(=O)OCC(=O)NCc1ccc(F)cc1 | inactive |  |

| Compound | Potency | activity change, negative = inhibition |
| --- | --- | --- |
| C=CCSc1nc2ccccc2c(=O)n1Cc1ccccc1 |  | 17.3% [at 30.8 µM] |
| COc1cc(-c2cc(OC)c3c(C)oc(C)c3c(=O)c2)ccc1OC(=O)c1ccccc1F | inactive |  |
| O=C(NCc1ccco1)c1c2c(nc3ccccc13)CCC2 |  | -4.49% [at 30.8 µM] |
| CCN(CC)c1nc2ccccc2n(Cc2cccc(OC)c2)c1=O | inactive |  |
| COc1ccccc1NC(=O)c1sc2nc(Cc3ccccc3)cc(C(F)(F)F)c2c1N |  | -9.81% [at 30.8 µM] |
| CN(c1ccccc1)c1ccc(/C=C(/CCC(=O)O)c2nc3ccccc3s2)cc1[N+](=O)[O-] | inactive |  |
| CC(=O)c1cccc(NC(=O)Cn2cc(C(=O)c3cccc(Cl)c3)c(=O)c3ccc(C)nc32)c1 | inactive |  |
| O=S(=O)(O)c1ccc(NN=Cc2ccccc2O)cc1 |  | 3.2% [at 30.8 µM] |
| O=C(O)/C=C\C(=O)Nc1ccccc1C#Cc1ccc(Br)cc1 | inactive |  |
| CCN1CC=C2C(C#N)=C(N)C(C#N)(C#N)C(CCc3ccccc3)C2C1 (stereo not given) | inactive |  |
| Cc1ccc(C)c(S(=O)(=O)N2CCN(C(=O)CCc3nc4ccccc4c(=O)[nH]3)CC2)c1 |  | -11.5% [at 30.8 µM] |
| CCOc1ccc(C(=O)N/N=C/c2cc(Cl)ccc2[N+](=O)[O-])cc1 |  | -12.2% [at 30.8 µM] |
| O=C(O)c1ccc(COc2ccccc2/C=C2\NC(=O)N(Cc3ccc(F)cc3)C2=O)cc1 | inactive |  |
| COc1ccc(/C=C2\SC(=S)NC2=O)cc1OS(=O)(=O)c1ccc(NC(C)=O)cc1 | inactive |  |
| CN1CC=C2C(C#N)=C(N)C(C#N)(C#N)C(c3ccsc3)C2C1 (stereo not given) | inactive |  |
| CCCCCCOC(=O)C(C#N)c1nc2ccccc2nc1N1CCCCC1 (stereo not given) | inactive |  |
| CCn1c(=O)c(C(=O)Nc2ccccc2S(N)(=O)=O)c(O)c2ccccc21 | inactive |  |
| COc1ccccc1N1CCN(C(=O)c2ccc(S(=O)(=O)N3CCCC3)cc2)CC1 | inactive |  |
| CC(C)(C)CNC(=O)c1cccc2c1C(=O)c1ccc(-c3cc4ccccc4o3)cc1S2(=O)=O | inactive |  |
| CCOP(=O)(OCC)C(Cc1ccccc1)N=C(c1ccccc1)c1ccccc1 (stereo not given) |  | 3.36% [at 30.8 µM] |
